Assay results reported in article PMC7862700, “An all-to-all approach to the identification of sequence-specific readers for epigenetic DNA modifications on cytosine”.

Experiments:
Test in all cases: DAPPL (digital affinity profiling via proximity ligation, sequencing); 10 mM Tris-HCl pH 7.5, 50 mM NaCl, 1 mM DTT, 4% glycerol, room temperature, 30 min; GST-TFs on glutathione beads, 16-mer random dsDNA library, 0.1% formaldehyde crosslink after washing; high values mean tight binding
FLI1 = target: T1, FLI1 (Homo sapiens, UniProt Q01543 1-452); conditions: protein: recombinant; tags: N-terminal GST; dsDNA, one strand shown
T1 sequence: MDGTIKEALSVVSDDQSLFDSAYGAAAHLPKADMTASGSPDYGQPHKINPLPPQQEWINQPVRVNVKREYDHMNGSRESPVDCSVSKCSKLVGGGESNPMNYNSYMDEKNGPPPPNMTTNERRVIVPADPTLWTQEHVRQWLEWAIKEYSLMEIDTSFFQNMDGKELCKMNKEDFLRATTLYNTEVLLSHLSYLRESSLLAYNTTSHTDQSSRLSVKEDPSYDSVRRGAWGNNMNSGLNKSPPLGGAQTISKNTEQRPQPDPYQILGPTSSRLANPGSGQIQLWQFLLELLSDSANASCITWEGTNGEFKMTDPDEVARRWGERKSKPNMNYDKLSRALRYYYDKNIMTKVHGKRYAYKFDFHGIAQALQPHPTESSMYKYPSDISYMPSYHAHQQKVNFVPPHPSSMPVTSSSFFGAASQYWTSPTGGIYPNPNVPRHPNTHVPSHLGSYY
Procedure, shortened: (§1)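 The binding signal reported is, for every hexamer, its read frequency for a factor over its read frequency for the tag-only sample. Reads came from pools of yeast-expressed, GST-fused human transcription factors on glutathione beads, barcoded with DNA and mixed with that sample, which were incubated with 200 nmole of a random double-stranded 16-mer DNA library in Tris/NaCl/DTT/glycerol buffer at room temperature for 30 min. After washing, the pools were crosslinked with 0.1% formaldehyde, proximity-ligated with BsaI/T4 ligase for 1 h at 37 °C, PCR-amplified and sequenced on an Illumina NextSeq500.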

ELK1 = target: T2, ELK1 (Homo sapiens, UniProt P19419 1-428); conditions: protein: recombinant; tags: N-terminal GST; dsDNA, one strand shown
T2 sequence: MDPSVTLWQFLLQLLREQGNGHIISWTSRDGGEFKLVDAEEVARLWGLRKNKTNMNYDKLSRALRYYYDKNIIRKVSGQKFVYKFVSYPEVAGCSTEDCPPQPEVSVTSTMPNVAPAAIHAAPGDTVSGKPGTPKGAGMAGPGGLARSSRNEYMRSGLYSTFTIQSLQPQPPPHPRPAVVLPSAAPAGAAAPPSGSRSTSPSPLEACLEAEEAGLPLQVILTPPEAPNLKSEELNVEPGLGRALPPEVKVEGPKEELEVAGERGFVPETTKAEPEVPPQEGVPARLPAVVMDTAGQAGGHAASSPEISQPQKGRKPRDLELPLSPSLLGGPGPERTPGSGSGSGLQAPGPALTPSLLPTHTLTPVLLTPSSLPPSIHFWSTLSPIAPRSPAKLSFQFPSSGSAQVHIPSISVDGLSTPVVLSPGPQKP
Procedure, shortened: as §1

GABPA = target: T3, GABPA (Homo sapiens, UniProt Q06546 1-454); conditions: protein: recombinant; tags: N-terminal GST; dsDNA, one strand shown
T3 sequence: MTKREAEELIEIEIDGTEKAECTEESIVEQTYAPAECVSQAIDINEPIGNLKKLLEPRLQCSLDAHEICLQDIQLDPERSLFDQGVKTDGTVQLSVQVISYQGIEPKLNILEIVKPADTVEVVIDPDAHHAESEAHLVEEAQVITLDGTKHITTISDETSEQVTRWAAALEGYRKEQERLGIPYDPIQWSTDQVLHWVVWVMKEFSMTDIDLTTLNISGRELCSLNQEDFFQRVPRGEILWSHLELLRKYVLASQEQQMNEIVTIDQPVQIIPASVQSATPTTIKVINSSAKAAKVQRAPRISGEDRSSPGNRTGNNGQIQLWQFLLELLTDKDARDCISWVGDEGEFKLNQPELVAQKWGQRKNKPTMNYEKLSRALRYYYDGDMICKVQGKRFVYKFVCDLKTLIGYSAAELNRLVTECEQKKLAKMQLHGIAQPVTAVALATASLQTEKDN
Procedure, shortened: as §1

ERG = target: T4, ERG (Homo sapiens, UniProt P11308 1-479); conditions: protein: recombinant; tags: N-terminal GST; dsDNA, one strand shown
T4 sequence: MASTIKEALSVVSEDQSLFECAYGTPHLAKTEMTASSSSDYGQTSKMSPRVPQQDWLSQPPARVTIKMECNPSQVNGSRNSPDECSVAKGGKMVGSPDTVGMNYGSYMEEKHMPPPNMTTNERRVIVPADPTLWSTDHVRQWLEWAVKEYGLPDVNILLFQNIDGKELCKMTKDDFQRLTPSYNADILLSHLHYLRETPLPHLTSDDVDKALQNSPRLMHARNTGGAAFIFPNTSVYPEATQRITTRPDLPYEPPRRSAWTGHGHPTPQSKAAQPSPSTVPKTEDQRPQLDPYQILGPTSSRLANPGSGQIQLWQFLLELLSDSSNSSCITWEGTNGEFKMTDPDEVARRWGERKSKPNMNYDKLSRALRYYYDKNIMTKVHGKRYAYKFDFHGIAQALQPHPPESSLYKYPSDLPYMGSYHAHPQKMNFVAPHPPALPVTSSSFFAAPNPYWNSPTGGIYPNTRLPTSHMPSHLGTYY
Procedure, shortened: as §1

ELF1 = ELF1 (Homo sapiens, UniProt P32519 1-619); conditions: protein: recombinant; tags: N-terminal GST; dsDNA, one strand shown
Sequence of ELF1 (P32519 whole entry): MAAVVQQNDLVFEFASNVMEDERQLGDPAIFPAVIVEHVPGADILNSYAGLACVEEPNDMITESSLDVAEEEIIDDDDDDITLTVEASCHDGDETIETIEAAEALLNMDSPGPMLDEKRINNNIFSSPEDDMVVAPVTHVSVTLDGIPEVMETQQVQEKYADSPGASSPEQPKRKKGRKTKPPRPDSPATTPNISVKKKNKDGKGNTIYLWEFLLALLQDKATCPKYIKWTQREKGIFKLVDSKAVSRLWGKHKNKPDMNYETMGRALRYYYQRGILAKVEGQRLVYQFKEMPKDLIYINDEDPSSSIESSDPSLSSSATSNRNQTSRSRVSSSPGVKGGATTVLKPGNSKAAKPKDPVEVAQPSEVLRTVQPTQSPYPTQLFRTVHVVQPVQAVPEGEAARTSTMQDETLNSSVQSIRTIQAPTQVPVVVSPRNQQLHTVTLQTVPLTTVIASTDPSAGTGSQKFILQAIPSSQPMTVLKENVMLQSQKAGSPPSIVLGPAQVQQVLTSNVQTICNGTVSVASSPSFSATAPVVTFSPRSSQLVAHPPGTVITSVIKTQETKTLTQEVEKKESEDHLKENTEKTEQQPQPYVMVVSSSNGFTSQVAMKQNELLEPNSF
Procedure, shortened: as §1

EHF = target: T5, EHF (Homo sapiens, UniProt Q9NZC4 1-300); conditions: protein: recombinant; tags: N-terminal GST; dsDNA, one strand shown
T5 sequence: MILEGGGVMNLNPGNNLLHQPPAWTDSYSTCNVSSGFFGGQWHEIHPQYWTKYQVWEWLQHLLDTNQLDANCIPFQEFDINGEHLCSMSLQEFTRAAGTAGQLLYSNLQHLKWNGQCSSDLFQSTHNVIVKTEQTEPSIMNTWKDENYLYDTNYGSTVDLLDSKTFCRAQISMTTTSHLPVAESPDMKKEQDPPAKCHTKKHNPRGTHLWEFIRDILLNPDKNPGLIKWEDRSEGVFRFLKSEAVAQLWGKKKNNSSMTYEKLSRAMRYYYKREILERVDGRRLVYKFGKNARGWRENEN
Procedure, shortened: as §1

SPI1 = SPI1 (Homo sapiens, UniProt P17947 1-270); conditions: protein: recombinant; tags: N-terminal GST; dsDNA, one strand shown
Procedure, shortened: as §1

SPIB = SPIB (Homo sapiens, UniProt Q01892 1-262); conditions: protein: recombinant; tags: N-terminal GST; dsDNA, one strand shown
Sequence of SPIB (Q01892 whole entry): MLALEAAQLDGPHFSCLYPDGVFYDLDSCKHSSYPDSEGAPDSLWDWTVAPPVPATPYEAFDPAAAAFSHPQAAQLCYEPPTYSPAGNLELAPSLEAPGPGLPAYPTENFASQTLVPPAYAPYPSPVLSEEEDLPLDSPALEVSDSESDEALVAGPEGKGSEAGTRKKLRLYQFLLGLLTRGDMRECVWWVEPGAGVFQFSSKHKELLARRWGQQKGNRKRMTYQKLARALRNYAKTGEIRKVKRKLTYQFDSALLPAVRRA
Procedure, shortened: as §1

ELK3 = target: T6, ELK3 (Homo sapiens, UniProt P41970 1-407); conditions: protein: recombinant; tags: N-terminal GST; dsDNA, one strand shown
T6 sequence: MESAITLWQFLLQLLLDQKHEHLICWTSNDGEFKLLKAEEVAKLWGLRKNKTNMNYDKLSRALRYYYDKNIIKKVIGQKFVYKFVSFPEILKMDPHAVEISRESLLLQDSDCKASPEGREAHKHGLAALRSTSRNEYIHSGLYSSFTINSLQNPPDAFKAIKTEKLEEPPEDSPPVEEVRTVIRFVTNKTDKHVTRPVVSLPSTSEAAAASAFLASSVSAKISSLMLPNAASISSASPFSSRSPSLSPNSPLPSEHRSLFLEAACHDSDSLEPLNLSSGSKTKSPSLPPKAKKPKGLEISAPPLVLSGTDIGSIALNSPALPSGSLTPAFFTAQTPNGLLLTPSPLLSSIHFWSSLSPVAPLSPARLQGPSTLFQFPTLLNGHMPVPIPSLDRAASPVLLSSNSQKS
Procedure, shortened: as §1

FEV = target: T7, FEV (Homo sapiens, UniProt Q99581 1-238); conditions: protein: recombinant; tags: N-terminal GST; dsDNA, one strand shown
T7 sequence: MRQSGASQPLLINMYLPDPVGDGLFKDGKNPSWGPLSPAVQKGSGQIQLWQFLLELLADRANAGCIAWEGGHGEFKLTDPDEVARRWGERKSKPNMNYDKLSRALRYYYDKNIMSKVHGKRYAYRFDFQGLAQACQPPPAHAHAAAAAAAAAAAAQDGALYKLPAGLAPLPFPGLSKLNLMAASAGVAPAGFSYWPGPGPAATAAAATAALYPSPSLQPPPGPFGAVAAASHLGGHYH
Procedure, shortened: as §1

ETV5 = ETV5 (Homo sapiens, UniProt P41161 1-510); conditions: protein: recombinant; tags: N-terminal GST; dsDNA, one strand shown
Sequence of ETV5 (P41161 whole entry): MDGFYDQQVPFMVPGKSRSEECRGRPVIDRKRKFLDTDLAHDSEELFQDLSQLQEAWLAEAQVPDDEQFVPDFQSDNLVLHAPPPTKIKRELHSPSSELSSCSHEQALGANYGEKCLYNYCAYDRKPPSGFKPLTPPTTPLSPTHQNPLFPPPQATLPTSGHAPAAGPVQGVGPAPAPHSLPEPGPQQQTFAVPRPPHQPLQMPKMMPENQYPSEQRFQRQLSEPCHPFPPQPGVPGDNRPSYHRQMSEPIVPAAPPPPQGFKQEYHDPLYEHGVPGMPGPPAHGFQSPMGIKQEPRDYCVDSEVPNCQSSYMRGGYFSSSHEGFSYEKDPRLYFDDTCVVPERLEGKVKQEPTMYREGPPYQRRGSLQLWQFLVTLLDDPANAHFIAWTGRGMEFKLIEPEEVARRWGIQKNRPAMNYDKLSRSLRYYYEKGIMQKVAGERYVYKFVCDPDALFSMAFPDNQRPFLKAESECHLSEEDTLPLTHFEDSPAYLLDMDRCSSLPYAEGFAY
Procedure, shortened: as §1

HSF1 = HSF1 (Homo sapiens, UniProt Q00613 1-529); conditions: protein: recombinant; tags: N-terminal GST; chain copies: 3; dsDNA, one strand shown
Sequence of HSF1 (Q00613 whole entry): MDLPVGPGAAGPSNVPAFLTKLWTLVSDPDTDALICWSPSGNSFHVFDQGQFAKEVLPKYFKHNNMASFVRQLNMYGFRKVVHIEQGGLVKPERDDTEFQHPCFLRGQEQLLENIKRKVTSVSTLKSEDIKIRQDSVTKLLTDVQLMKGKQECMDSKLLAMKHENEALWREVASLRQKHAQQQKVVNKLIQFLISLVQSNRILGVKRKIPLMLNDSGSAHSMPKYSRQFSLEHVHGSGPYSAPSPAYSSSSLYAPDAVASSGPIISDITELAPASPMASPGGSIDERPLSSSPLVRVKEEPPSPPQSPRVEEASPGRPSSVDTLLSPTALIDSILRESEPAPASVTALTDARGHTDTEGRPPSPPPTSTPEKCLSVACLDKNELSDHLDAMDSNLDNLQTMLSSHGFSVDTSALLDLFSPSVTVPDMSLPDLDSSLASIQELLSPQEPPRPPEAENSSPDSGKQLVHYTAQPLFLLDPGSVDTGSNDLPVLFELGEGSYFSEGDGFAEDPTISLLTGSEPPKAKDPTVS
Procedure, shortened: as §1

SPIC = target: T8, SPIC (Homo sapiens, UniProt Q8N5J4 1-248); conditions: protein: recombinant; tags: N-terminal GST; dsDNA, one strand shown
T8 sequence: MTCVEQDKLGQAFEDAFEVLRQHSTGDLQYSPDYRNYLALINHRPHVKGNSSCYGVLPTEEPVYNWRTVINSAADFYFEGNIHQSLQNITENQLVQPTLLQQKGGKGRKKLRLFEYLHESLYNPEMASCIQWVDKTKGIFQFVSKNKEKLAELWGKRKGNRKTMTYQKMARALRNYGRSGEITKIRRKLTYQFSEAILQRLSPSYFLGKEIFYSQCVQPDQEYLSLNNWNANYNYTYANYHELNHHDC
Procedure, shortened: as §1

ELF4 = ELF4 (Homo sapiens, UniProt Q99607 1-663); conditions: protein: recombinant; tags: N-terminal GST; dsDNA, one strand shown
Sequence of ELF4 (Q99607 whole entry): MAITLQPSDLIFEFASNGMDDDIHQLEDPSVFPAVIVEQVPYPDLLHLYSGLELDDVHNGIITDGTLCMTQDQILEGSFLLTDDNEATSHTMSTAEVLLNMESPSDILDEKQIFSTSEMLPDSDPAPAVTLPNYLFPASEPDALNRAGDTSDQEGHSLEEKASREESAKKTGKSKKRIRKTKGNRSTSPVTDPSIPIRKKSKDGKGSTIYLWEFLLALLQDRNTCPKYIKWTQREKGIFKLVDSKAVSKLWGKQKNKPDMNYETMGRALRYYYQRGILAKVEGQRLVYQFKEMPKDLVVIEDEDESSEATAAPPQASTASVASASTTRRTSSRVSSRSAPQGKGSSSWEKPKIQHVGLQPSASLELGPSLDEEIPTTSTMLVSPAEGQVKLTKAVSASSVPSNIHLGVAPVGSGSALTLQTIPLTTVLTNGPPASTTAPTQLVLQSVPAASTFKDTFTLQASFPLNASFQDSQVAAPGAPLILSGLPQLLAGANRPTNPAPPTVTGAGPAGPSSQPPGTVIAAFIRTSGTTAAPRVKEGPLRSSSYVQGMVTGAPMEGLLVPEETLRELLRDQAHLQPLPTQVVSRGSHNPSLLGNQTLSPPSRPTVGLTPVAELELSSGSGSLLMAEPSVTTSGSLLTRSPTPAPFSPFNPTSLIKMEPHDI
Procedure, shortened: as §1

ELK4 = target: T9, ELK4 (Homo sapiens, UniProt P28324-2 1-405); conditions: protein: recombinant; tags: N-terminal GST; dsDNA, one strand shown
T9 sequence: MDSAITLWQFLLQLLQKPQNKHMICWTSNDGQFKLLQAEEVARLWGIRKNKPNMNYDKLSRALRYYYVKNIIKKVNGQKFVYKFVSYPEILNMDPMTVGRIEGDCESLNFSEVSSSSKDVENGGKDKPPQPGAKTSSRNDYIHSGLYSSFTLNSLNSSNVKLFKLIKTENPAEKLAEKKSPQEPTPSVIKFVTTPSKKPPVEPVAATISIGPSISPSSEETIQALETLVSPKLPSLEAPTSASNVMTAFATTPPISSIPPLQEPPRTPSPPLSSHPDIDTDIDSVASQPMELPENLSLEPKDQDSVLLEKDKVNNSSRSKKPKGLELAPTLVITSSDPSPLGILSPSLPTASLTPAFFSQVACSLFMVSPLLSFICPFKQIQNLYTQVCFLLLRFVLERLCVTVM
Procedure, shortened: as §1

ETV2 = target: T10, ETV2 (Homo sapiens, UniProt O00321 1-342); conditions: protein: recombinant; tags: N-terminal GST; dsDNA, one strand shown
T10 sequence: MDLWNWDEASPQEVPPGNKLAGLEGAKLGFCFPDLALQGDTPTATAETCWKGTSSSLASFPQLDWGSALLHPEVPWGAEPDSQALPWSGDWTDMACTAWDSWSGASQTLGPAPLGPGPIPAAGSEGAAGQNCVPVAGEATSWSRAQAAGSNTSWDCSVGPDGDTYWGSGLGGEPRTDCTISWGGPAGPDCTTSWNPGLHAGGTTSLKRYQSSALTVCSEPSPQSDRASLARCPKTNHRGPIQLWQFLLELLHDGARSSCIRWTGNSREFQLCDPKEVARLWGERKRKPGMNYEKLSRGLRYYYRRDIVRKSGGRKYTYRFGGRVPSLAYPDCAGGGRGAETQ
Procedure, shortened: as §1

CRX = CRX (Homo sapiens, UniProt O43186 1-299); conditions: protein: recombinant; tags: N-terminal GST; dsDNA, one strand shown
Sequence of CRX (O43186 whole entry): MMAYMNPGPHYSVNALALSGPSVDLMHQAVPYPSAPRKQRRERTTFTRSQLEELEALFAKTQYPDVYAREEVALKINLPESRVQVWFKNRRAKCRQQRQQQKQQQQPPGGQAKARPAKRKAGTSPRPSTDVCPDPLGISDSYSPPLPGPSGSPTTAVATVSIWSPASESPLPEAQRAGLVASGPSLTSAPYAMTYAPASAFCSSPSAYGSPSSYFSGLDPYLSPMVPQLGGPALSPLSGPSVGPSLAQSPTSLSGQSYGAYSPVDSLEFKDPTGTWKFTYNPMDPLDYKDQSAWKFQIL
Procedure, shortened: as §1

ETV1 = ETV1 (Homo sapiens, UniProt P50549 1-477); conditions: protein: recombinant; tags: N-terminal GST; dsDNA, one strand shown
Sequence of ETV1 (P50549 whole entry): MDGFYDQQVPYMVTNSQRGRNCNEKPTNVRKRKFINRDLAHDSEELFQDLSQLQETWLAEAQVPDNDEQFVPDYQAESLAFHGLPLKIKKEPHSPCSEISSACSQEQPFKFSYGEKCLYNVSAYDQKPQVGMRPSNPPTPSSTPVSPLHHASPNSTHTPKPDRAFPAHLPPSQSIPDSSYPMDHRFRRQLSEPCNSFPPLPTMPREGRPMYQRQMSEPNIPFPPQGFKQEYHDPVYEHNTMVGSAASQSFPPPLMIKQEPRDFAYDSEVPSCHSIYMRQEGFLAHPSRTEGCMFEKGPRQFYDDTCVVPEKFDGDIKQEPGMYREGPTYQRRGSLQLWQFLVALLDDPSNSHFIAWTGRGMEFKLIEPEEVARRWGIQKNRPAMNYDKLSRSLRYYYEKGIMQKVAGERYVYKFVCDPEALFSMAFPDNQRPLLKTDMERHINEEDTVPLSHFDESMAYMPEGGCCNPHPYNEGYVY
Procedure, shortened: as §1

Sequence | binding signal (FLI1) | binding signal (ELK1) | binding signal (GABPA) | binding signal (ERG) | binding signal (ELF1) | binding signal (EHF) | binding signal (SPI1) | binding signal (SPIB) | binding signal (ELK3) | binding signal (FEV) | binding signal (ETV5) | binding signal (HSF1) | binding signal (SPIC) | binding signal (ELF4) | binding signal (ELK4) | binding signal (ETV2) | binding signal (CRX) | binding signal (ETV1)
GATACT | 1.14 fold enrichment (6-mer frequency, TF over GST control) | 1.01 fold enrichment (6-mer frequency, TF over GST control) | 1.2 fold enrichment (6-mer frequency, TF over GST control) | 1.21 fold enrichment (6-mer frequency, TF over GST control) | 1.1 fold enrichment (6-mer frequency, TF over GST control) | 1.21 fold enrichment (6-mer frequency, TF over GST control) | 1.12 fold enrichment (6-mer frequency, TF over GST control) | 1.16 fold enrichment (6-mer frequency, TF over GST control) | 1.09 fold enrichment (6-mer frequency, TF over GST control) | 1.1 fold enrichment (6-mer frequency, TF over GST control) | 1.07 fold enrichment (6-mer frequency, TF over GST control) | 1.07 fold enrichment (6-mer frequency, TF over GST control) | 1.05 fold enrichment (6-mer frequency, TF over GST control) | 1.18 fold enrichment (6-mer frequency, TF over GST control) | 1.18 fold enrichment (6-mer frequency, TF over GST control) | 1.02 fold enrichment (6-mer frequency, TF over GST control) | 1.07 fold enrichment (6-mer frequency, TF over GST control) | 1.1 fold enrichment (6-mer frequency, TF over GST control)
CTCCAT | 1.34 fold enrichment (6-mer frequency, TF over GST control) | 1.38 fold enrichment (6-mer frequency, TF over GST control) | 1.31 fold enrichment (6-mer frequency, TF over GST control) | 1.34 fold enrichment (6-mer frequency, TF over GST control) | 1.34 fold enrichment (6-mer frequency, TF over GST control) | 1.37 fold enrichment (6-mer frequency, TF over GST control) | 1.32 fold enrichment (6-mer frequency, TF over GST control) | 1.25 fold enrichment (6-mer frequency, TF over GST control) | 1.36 fold enrichment (6-mer frequency, TF over GST control) | 1.36 fold enrichment (6-mer frequency, TF over GST control) | 1.43 fold enrichment (6-mer frequency, TF over GST control) | 1.21 fold enrichment (6-mer frequency, TF over GST control) | 1.12 fold enrichment (6-mer frequency, TF over GST control) | 1.28 fold enrichment (6-mer frequency, TF over GST control) | 1.4 fold enrichment (6-mer frequency, TF over GST control) | 1.46 fold enrichment (6-mer frequency, TF over GST control) | 1.19 fold enrichment (6-mer frequency, TF over GST control) | 1.3 fold enrichment (6-mer frequency, TF over GST control)
